Compound activity deposited in PubChem BioAssay by National Center for Advancing Translational Sciences (NCATS).
KB-V1 cytotox = KB-V1 MDR subline cytotoxicity. KB-V1 MDR cells viability, CellTiter-Glo, 72 h. Potency, µM (titrated, usually from 46.1 µM), most hits filed as cytotoxic. hit rate 3.4% among 400,000. AID 1347076; also: nearly all actives have a fitted effect of over 60% in size
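KB-V1, DMEM (no phenol red) + 10% FBS; cpd pin-transferred, titration series; 72 h, 37 degrees C; CellTiter-Glo, luminescence. Data normalized, curve-fit.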
MCF10A rerep = induces DNA re-replication in MCF 10a normal breast cells; Potency, µM (highest dose often 46.1 µM), hits mostly activators; AID 624296; MCF 10A DNA re-replication, Hoechst nuclear intensity, 48 h; hit rate 2.9% among 350,000; also: nearly all actives have a fitted effect of over 50% in size
HT1080NT lethal = kills 2HG-producing HT-1080-NT fibrosarcoma cells | HT-1080-NT fibrosarcoma viability, CellTiter-Glo ATP luminescence, 48 h | Potency, µM (series often up to 46.1 µM), most hits filed as cytotoxic | hit rate 1.6% among 360,000 | AID 686970;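 also: NT is the 2HG producing partner of a matched IDH1 knockdown line; nearly all actives have a fitted effect of over 55% in size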
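Viability of the 2HG-overproducing fibrosarcoma line after 48 hours of compound exposure at 37 degrees C was determined by luminescence with CellTiter-Glo, and concentration-effect curves were then fitted and categorized.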
HT1080 IDH1KD tx = kills HT-1080 cells with IDH1 knockdown | HT-1080 IDH1 knockdown viability, ATP luminescence, 48 h | hit rate 2% among 360,000 | Potency, µM (doses to about 46.1 µM), actives largely listed as cytotoxic
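Assay cells: HT-1080 with IDH1 knockdown, 750 per well, RPMI/5% FBS. Exposure: 48 h at 37 °C following 2 h pre-incubation. Read: CellTiter-Glo luminescence; fitted concentration-response, curve class assigned.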
SW480 rerep = induces DNA re-replication in SW480 colon adenocarcinoma cells; SW480 DNA re-replication, Hoechst DNA content imaging, 48 h; Potency, µM (highest dose often 46.1 µM), most hits filed as activators; hit rate 1.8% among 340,000; AID 624297; also: nearly all actives have a fitted effect of over 55% in size
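First, 250 cells per well were seeded. Next, compound or vehicle (23 nL) was pinned in, plates sat 48 hr at 37 C. Finally Hoechst was added for 40 min before fluorescence scanning.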
KB-3-1 tox = kills parental KB-3-1 adenocarcinoma cells | KB-3-1 viability, CellTiter-Glo ATP luminescence, 72 h | Potency, µM (highest dose often 46.1 µM), actives largely listed as cytotoxic | hit rate 1.4% among 400,000; also: nearly all actives have a fitted effect of over 60% in size
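Luminescent ATP read-out (CellTiter-Glo) measures survival of drug-naive KB-3-1 cells after 72 h compound exposure at 37 °C. Titration series was screened from lowest to highest concentration, with DMSO vehicle plates as background controls.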
A number is an active result. An excerpt weighted towards active compounds, which were near 7.9% of everything screened. Calls follow the shape of the dose curve; as a rule, active = well fitted curve in the direction sought with a large enough effect; inconclusive = small, poorly fitted or top-dose-only effect, or another doubt; inactive = no such curve, though single readings can be large; an effect the other way counts as inactive or inconclusive.

`O=C(O)c1ccc(-c2ccc(/C=N/Nc3ccc([N+](=O)[O-])cc3)o2)cc1` gave KB-V1 cytotox inactive, MCF10A rerep 18.4µM, HT1080NT lethal inactive, HT1080 IDH1KD tx inactive, SW480 rerep 18.4µM and KB-3-1 tox inactive.
For FC(F)(F)c1cc(Cl)c2nc(-c3ccccc3)c(Cc3ccsc3)n2c1 the results were KB-V1 cytotox inactive, HT1080NT lethal inactive, HT1080 IDH1KD tx inactive and KB-3-1 tox inconclusive.
Screening CCc1cc2c(NCc3ccco3)ncnc2s1 returned KB-V1 cytotox 21µM, MCF10A rerep inactive, HT1080NT lethal inactive, HT1080 IDH1KD tx inactive, SW480 rerep inactive and KB-3-1 tox 12µM.
For CCOC(=O)c1cc(-c2ccccc2)n(CCCC(=O)Nc2cccc(C)c2C)c1C the results were KB-V1 cytotox inactive and KB-3-1 tox inactive.
Screening COc1ccc(C2NN=C(c3ccc(C)cc3)S2)cc1 (centres undefined) returned KB-V1 cytotox inactive, MCF10A rerep inactive, HT1080NT lethal inactive, HT1080 IDH1KD tx inactive, SW480 rerep inactive and KB-3-1 tox inactive.
Cc1oc(-c2cccc(Cl)c2)nc1CN1CCC(C(=O)NC2CC2)CC1 was read as KB-V1 cytotox inactive, MCF10A rerep inactive, HT1080NT lethal inactive, HT1080 IDH1KD tx inactive, SW480 rerep inactive and KB-3-1 tox inactive.
Screening Cc1ccc(-c2noc(-c3ccc(N4CCCC4)c([N+](=O)[O-])c3)n2)cc1 returned KB-V1 cytotox inactive and KB-3-1 tox inactive.
Screening COc1ccc(Cl)cc1NC(=O)CSc1nc(Nc2ccccc2)nc(N2CCOCC2)n1 returned KB-V1 cytotox inactive, MCF10A rerep inactive, HT1080NT lethal inactive, HT1080 IDH1KD tx inactive, SW480 rerep inconclusive and KB-3-1 tox inactive.
Screening Cn1c(=O)c2c(ncn2CCOc2cccc(Br)c2)n(C)c1=O returned KB-V1 cytotox inconclusive, MCF10A rerep inactive, HT1080NT lethal inconclusive, HT1080 IDH1KD tx inactive, SW480 rerep inactive and KB-3-1 tox 10µM.
Screening CCN(CC(=O)Nc1c(F)cccc1F)C(=O)CCNC(=O)c1ccco1 returned KB-V1 cytotox inactive, MCF10A rerep inactive, HT1080NT lethal inactive, HT1080 IDH1KD tx inactive, SW480 rerep inactive and KB-3-1 tox inactive.
Screening COc1cc(OC)cc(-c2cc3nc(C)c(CCC(=O)O)c(C)n3n2)c1 returned KB-V1 cytotox inactive, MCF10A rerep 18µM, HT1080NT lethal inactive, HT1080 IDH1KD tx inactive, SW480 rerep inactive and KB-3-1 tox inactive.
Screening CCOc1ccc(OCCNC2CCCC2)cc1 returned KB-V1 cytotox inconclusive, MCF10A rerep inactive, HT1080NT lethal inactive, HT1080 IDH1KD tx inactive, SW480 rerep inactive and KB-3-1 tox inactive.
`COc1ccc2oc(C(=O)C3CC3)c(N)c2c1` gave KB-V1 cytotox inactive, MCF10A rerep inactive, HT1080NT lethal inactive, HT1080 IDH1KD tx inactive, SW480 rerep inactive and KB-3-1 tox inactive.
`O=S(=O)(CC(CN1CCCC1)N1CCCC1)c1ccc2ccccc2c1` (centres undefined) gave KB-V1 cytotox inconclusive, MCF10A rerep 11.6µM, HT1080NT lethal 16.4µM, HT1080 IDH1KD tx 23.1µM, SW480 rerep 10.3µM and KB-3-1 tox 11.6µM.
Cc1ccc(C)c(N2CCN(C(=O)C3CCN(c4nc(C)cc(C)n4)CC3)CC2)c1 was read as KB-V1 cytotox 3.66µM, MCF10A rerep inactive, HT1080NT lethal inconclusive, HT1080 IDH1KD tx inconclusive, SW480 rerep inactive and KB-3-1 tox inconclusive.
For COc1ccc(-c2ccnc(-c3ccncc3)n2)cc1 the results were KB-V1 cytotox inactive, MCF10A rerep inactive, HT1080NT lethal inactive, HT1080 IDH1KD tx inactive, SW480 rerep 21µM and KB-3-1 tox inconclusive.
`CSc1ccc(/C=C(\C#N)C(=O)NC2CCCCC2C)cc1` (centres undefined) gave KB-V1 cytotox 16µM, MCF10A rerep 18µM, HT1080NT lethal inconclusive, HT1080 IDH1KD tx inconclusive, SW480 rerep inconclusive and KB-3-1 tox inconclusive.
COc1ccccc1NS(=O)(=O)c1ccc(NC(=O)Cc2cccs2)cc1 was read as KB-V1 cytotox 21µM, MCF10A rerep inactive, HT1080NT lethal inactive, HT1080 IDH1KD tx inactive, SW480 rerep inactive and KB-3-1 tox inactive.
For CCC(=O)NC(c1ccc(OC)cc1)c1c(O)ccc2ccccc12 (centres undefined) the results were KB-V1 cytotox inconclusive, MCF10A rerep inactive, SW480 rerep inconclusive and KB-3-1 tox inconclusive.
CC1(C)Cc2c(cnn2-c2ccccc2)-c2c1c1ccccc1n2CC(O)CCl (centres undefined) was read as KB-V1 cytotox inconclusive, MCF10A rerep inconclusive, HT1080NT lethal 18µM, HT1080 IDH1KD tx 21µM, SW480 rerep inactive and KB-3-1 tox inconclusive.
`COc1cc(C2CC(=O)N(c3ccccc3)C3=C2C(=O)OC3)cc(OC)c1OC` (centres undefined) gave KB-V1 cytotox inactive and KB-3-1 tox inactive.
Screening CC(=O)Nc1ccc(Sc2ccc([N+](=O)[O-])o2)cc1 returned KB-V1 cytotox inconclusive, MCF10A rerep 1.8µM, HT1080NT lethal 4.1µM, HT1080 IDH1KD tx 5.8µM, SW480 rerep 5.8µM and KB-3-1 tox inactive.
`CC1(C)SC2[C@@H](N=CN3CCCCCC3)C(=O)N2[C@H]1C(=O)O` (some centres undefined) gave MCF10A rerep inactive and SW480 rerep inactive.
`O=C(O)c1ccc(N2CC3CC(C2)c2cccc(=O)n2C3)c(NC(=S)Nc2ccc(Br)cc2)c1` (centres undefined) gave KB-V1 cytotox inconclusive, MCF10A rerep inactive, HT1080NT lethal inactive, HT1080 IDH1KD tx inactive, SW480 rerep inactive and KB-3-1 tox inactive.
Screening CC(=O)c1ccc(NS(=O)(=O)c2ccc3[nH]c4c(c3c2)CCCC4)cc1 returned KB-V1 cytotox inactive and KB-3-1 tox inconclusive.
Screening COc1ccc(-c2cnc3c(NC(C)=O)cc(-c4ccccc4OC)cn23)cc1OC returned KB-V1 cytotox inconclusive, HT1080NT lethal inconclusive, HT1080 IDH1KD tx 26µM and KB-3-1 tox inconclusive.
For CCCN1CCN(C(=S)Nc2ccccc2C(F)(F)F)CC1 the results were KB-V1 cytotox 3.26µM, MCF10A rerep inactive, HT1080NT lethal inactive, HT1080 IDH1KD tx inactive, SW480 rerep inactive and KB-3-1 tox 20.6µM.
`CS(=O)(=O)N1CCN(Cc2cc3nc(-c4cccc5[nH]ncc45)nc(N4CCOCC4)c3s2)CC1` gave KB-V1 cytotox inconclusive and KB-3-1 tox 5µM.
